# Source: PubChem BioAssay AID1345085 (National Center for Advancing Translational Sciences (NCATS), 2018)
# Results filed as inconclusive are left out. Active and inactive are the calls of the source. The call rests on the fitted dose curve; in most records, active means well fitted cell-killing curve with a large enough effect; inconclusive means small, poorly fitted or top-dose-only effect, or effect the other way; inactive means no such curve, though single readings can be large or run the other way.
# Tested on: CAOV3
# Assay: Confirmatory qHTS for gynecologic anti-cancer compounds from libraries of approved drugs and bioactive compounds; further: nearly all actives have a fitted effect of over 55% in size
# Conditions: gynecologic cancer cell panel viability, ATPlite luminescence, 48 h; series mostly up to 57.6 µM; activity change, negative = viability loss: at the top concentration
# Outline: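 ATP-based luminescent viability (ATPlite) after 48 h drug treatment at 37 °C, 5% CO2, across 57.5 uM–0.977 nM in 1:3 steps. Cells seeded at 1,000 per well 16 h beforehand; IC50 values computed, HEK 293T as selectivity control.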
# On the % scale 0 is the no-effect control and ±100 the full control effect; potency means the concentration at half of the fitted maximal effect.
SMILES,"activity change, negative = viability loss",Potency
CCCCN(CCCC)C(=O)CN1C[C@H](c2ccc3c(c2)OCO3)[C@@H](C(=O)O)[C@@H]1c1ccc(OC)cc1,-12.5% (inactive),–
O=C(Nc1cn[nH]c1-c1nc2ccc(CN3CCOCC3)cc2[nH]1)NC1CC1,–,0.122 µM (active)
CCCCc1oc2ccccc2c1C(=O)c1cc(I)c(OCCN(CC)CC)c(I)c1,–,79.4 µM (active)
CN1C2CCC1CC(OC(=O)[C@H](CO)c1ccccc1)C2 (stereo not given in full),-6.01% (inactive),–
CCc1nc(C(N)=O)c(Nc2ccc(N3CCC(N4CCN(C)CC4)CC3)c(OC)c2)nc1NC1CCOCC1,–,6.72 µM (active)
O=c1c2ccccc2nc2n1CCc1c-2[nH]c2ccccc12,-12.1% (inactive),–
CC(Oc1ccc2[nH]nc(/C=C/c3cnn(CCO)c3)c2c1)c1c(Cl)cncc1Cl (stereo not given),–,2.73 µM (active)
CCC1=CC2CN(C1)Cc1c([nH]c3ccccc13)[C@@](C(=O)OC)(c1cc3c(cc1OC)N(C)[C@H]1[C@@](O)(C(=O)OC)[C@H](OC(C)=O)[C@]4(CC)C=CCN5CC[C@]31[C@@H]54)C2 (stereo not given in full),1.08% [at 19.5 µM] (inactive),–
Cc1cc(Nc2cc(N3CCN(C)CC3)nc(Sc3ccc(NC(=O)C4CC4)cc3)n2)n[nH]1,5.82% (inactive),–
Cc1c(C)n(Cc2ccc(-c3ccccc3C(=O)O)cc2)c2ccc(C(=O)N[C@@H](C)c3ccc([N+](=O)[O-])cc3)cc12,11.8% (inactive),–
CC(C)CC(=O)Nc1n[nH]c2c1CN(C(=O)C1CCN(C)CC1)C2(C)C,–,1.22 µM (active)
COc1c(C)c2c(c(O)c1C/C=C(\C)CCC(=O)O)C(=O)OC2,-18.3% (inactive),–
Cc1ccccc1C(OCCN(C)C)c1ccccc1 (stereo not given),8.74% (inactive),–
O=C(NOCC1CC1)c1ccc(F)c(F)c1Nc1ccc(I)cc1Cl,0.245% (inactive),–
CCc1c2c(nc3ccc(OC(=O)N4CCC(N5CCCCC5)CC4)cc13)-c1cc3c(c(=O)n1C2)COC(=O)[C@]3(O)CC,–,19.3 µM (active)
C[C@@H](Oc1cc(-c2cnn(C3CCNCC3)c2)cnc1N)c1c(Cl)ccc(F)c1Cl,–,17.2 µM (active)
NC(=O)c1cnc(-c2ccc(C3(N)CCC3)cc2)c(-c2ccccc2)c1,–,30.6 µM (active)
Nc1ncn([C@@H]2O[C@H](CO)[C@@H](O)[C@H]2O)c(=O)n1,1.76% (inactive),–
CCS(=O)(=O)N1CCN(c2ccc(Nc3ncc(C(N)=O)c(NC4CC4)n3)cc2)CC1,–,6.85 µM (active)
CC[C@H](Nc1ncnc2nc[nH]c12)c1nc2cccc(F)c2c(=O)n1-c1ccccc1,-13.8% [at 10.7 µM] (inactive),–
Cc1ccc(C(=O)Nc2ccc(CN3CCN(C)CC3)c(C(F)(F)F)c2)cc1C#Cc1cnc2cccnn12,–,19.3 µM (active)
O=C(c1ccc(/C=C/c2n[nH]c3ccccc23)cc1)N1CCNCC1,–,19.3 µM (active)
CCN[C@H]1C[C@H](C)S(=O)(=O)c2sc(S(N)(=O)=O)cc21,9.03% (inactive),–
COc1cc(Nc2c(C#N)cnc3cc(OCCCN4CCN(C)CC4)c(OC)cc23)c(Cl)cc1Cl,–,27.3 µM (active)
Cn1c(=O)c(-c2c(Cl)cccc2Cl)cc2cnc(Nc3cccc(C(=O)O)c3)nc21,–,2.73 µM (active)
